High-throughput results (PubChem)
Fam108B counter: blocks mouse Fam108B hydrolase in RBBP9 counter-screen; recombinant Fam108B, FP-Rh probe fluorescence polarization; inhibition, % at 9.51 µM; 300,000 compounds, 0.33% hits;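 active means inhibition above the screen mean inhibition plus 3 SD, computed separately per campaign, cut at about 18% in these data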;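 further: inhibitors lower polarization as less probe binds the enzyme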
LYPLA2 inh: counter-screen for PME1 inhibitors: inhibitors of human LYPLA2; O95372; recombinant LYPLA2, FP-Rh probe fluorescence polarization; inhibition, % at 5.9 µM; 320,000 compounds, 0.38% hits; AID 2177;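 active means inhibition above the screen-wide mean plus 3 SD, limit set per campaign, cut at about 26% in these data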;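 further: 0% = LYPLA2 with DMSO and 100% = wells lacking LYPLA2 enzyme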
Target sequence (O95372 whole entry, looked up): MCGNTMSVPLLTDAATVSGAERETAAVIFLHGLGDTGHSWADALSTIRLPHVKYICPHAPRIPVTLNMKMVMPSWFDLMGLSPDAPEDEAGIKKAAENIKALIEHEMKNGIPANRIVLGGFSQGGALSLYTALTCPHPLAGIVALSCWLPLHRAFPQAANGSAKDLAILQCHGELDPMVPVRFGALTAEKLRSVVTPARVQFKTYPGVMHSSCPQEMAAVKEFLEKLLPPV
LYPLA1 inh: LYPLA1 (human) inhibition in PME1 counter-screen; O75608; recombinant LYPLA1, FP-Rh probe fluorescence polarization; inhibition, % at 5.9 µM; 320,000 compounds, 0.16% hits;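 active means inhibition above the mean of all tested compounds plus 3 SD, set per campaign, cut at about 14% in these data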;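 further: inhibitors block serine hydrolase probe labeling of LYPLA1 so polarization falls; 0% = enzyme with DMSO and 100% = wells lacking LYPLA1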
PME-1 primary: PME-1 (human) inhibition. Q9Y570. recombinant PME-1, FP-Rh probe fluorescence polarization. inhibition, % at 5.9 µM. 320,000 compounds, 0.53% hits;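 active means inhibition above the campaign mean of all compounds plus 3 SD, cut at about 26% in these data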;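 further: competitive labeling of PME-1 active site by serine hydrolase directed probe; 0% = PME-1 with DMSO and 100% = wells lacking PME-1 enzyme; inhibitors block probe labeling so polarization falls and inhibition rises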
PREPL inh: inhibits the human prolyl oligopeptidase-like enzyme; 320,000 compounds, 0.68% hits; inhibition, % at 5.96 µM; AID 2751; recombinant PREPL, fluorescence polarization activity-based probe; in the data active means inhibition above about 43%;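 further: 0% = enzyme with DMSO and 100% = wells lacking enzyme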
* = called active by the depositor; nt = not tested or not shown. This is a sample that favours compounds with a hit; in the whole collection about 1.3% have one here.

SMILES	Fam108B counter	LYPLA2 inh	LYPLA1 inh	PME-1 primary	PREPL inh
CCN(CC)S(=O)(=O)c1cc(NC(=O)C2CC(=O)N(Cc3ccccc3)C2)ccc1Cl (stereo not drawn)	nt	3	-4	9	-5
Cn1c2ccccc2c2cc(/C=N/NC(=O)c3ccc(O)cc3O)ccc21	15	-18	-14	47*	31
COc1ccc(NC(=O)Cn2c([N+](=O)[O-])cnc2C)cc1Cl	1	24	-1	2	4
Cc1ccc(NCC(=O)Nc2c(C)n(C)n(-c3ccccc3)c2=O)cc1S(=O)(=O)N(C)C	-3	-1	0	0	-10
Fc1cccc2sc(Nc3nc4cc5c(cc4s3)OCO5)nc12	17	3	-7	72*	16
CC(C)(C)c1[nH]nc2c1C(c1ccc(OC(=O)c3ccco3)cc1)C(C#N)=C(N)O2 (stereo not drawn)	1	-6	-4	-6	71*
C=CCSC1=N/C(=C\c2cc(OCC)c(OC(C)=O)c([N+](=O)[O-])c2)C(=O)S1	12	6	9	64*	12
CC(C)C(NC(=O)c1ccccc1F)C(=O)NCc1ccc(F)cc1 (stereo not drawn)	0	-2	3	6	0
CCOC(=O)c1ccc(Nc2nc(N)c3cc(OC)c(OC)cc3n2)cc1	12	-6	-3	27*	17
Cc1cccc2c3c([nH]c12)CCNC3	4	1	0	2	12
Cc1cccc(C)c1NC(=O)CN1CCN(C(=O)CNC(=O)c2ccc(N3CCCC3=O)cc2)CC1	nt	1	-2	-4	-4
COc1ccc(-c2sc(Nc3ccc(F)c(F)c3F)nc2CCC(=O)NN)cc1	7	4	-4	30*	27
CCn1cc(C(=O)NCCCN2CC(C)CC(C)C2)c(=O)c2cc(S(=O)(=O)N(C)C3CCCCC3)ccc21 (stereo not drawn)	-10	1	-5	33*	33
COC(=O)c1ccc(C2NC(=O)c3c(sc(C)c3C)N2)cc1 (stereo not drawn)	8	-7	0	-12	-3
CCCc1cc(C(=O)OCC(=O)N2CCN(c3ccc(OC)cc3)CC2)sc1C	nt	6	0	-2	19
COc1cccc(OCc2cc(C(=O)N3CCC(c4ccncc4)CC3)no2)c1	-1	25	8	-1	14
COc1ccc(/C=N/Nc2snc(SC)c2C#N)cc1OC	11	2	-4	40*	23
COc1cc2c(cc1OC)CN(CC(=O)Nc1ccc(Cl)c(S(=O)(=O)N(C)C)c1)CC2	-3	-10	-1	40*	13
CCCOc1cccc(C(=O)NC(=S)Nc2ccccc2)c1	-6	0	-6	-4	4
CCCNC(=O)c1ccc(N2CCC3(CC2)CC(c2ccccc2)=NO3)c(N)c1	-4	5	0	6	13
COc1ccc(/C=C/C(=O)N2CCCc3ccccc32)cc1	2	4	1	-13	9
COc1cc(C2Nc3cccc4cccc(c34)N2)cc(OC)c1O	41*	10	-15	48*	16
O=C(C1CCN(S(=O)(=O)c2cccc3cccnc23)CC1)N1CCn2c1nc1ccccc12	1	-5	2	28*	5
COc1ccc(-n2c(C)cc(C(=O)Cn3nc(C(=O)O)c4ccccc4c3=O)c2C)cc1	-4	0	-4	-14	-31
CC(C)N1CCC2(CC1)C(C#N)=C(N)NC(S)=C2C#N	-7	-14	-13	-13	49*
SMILES	Fam108B counter	LYPLA2 inh	LYPLA1 inh	PME-1 primary	PREPL inh
COc1cccc(C2CC(c3cccc(OC)c3)n3nc(N)nc3N2)c1 (stereo not drawn)	2	1	0	-1	30
Cc1c(C(=O)NCc2ccccc2CN2CCCC2)oc2ccc(F)cc12	nt	-5	-3	2	23
COc1ccccc1NS(=O)(=O)c1ccc(N/N=C/c2ccccc2OCC(=O)O)c([N+](=O)[O-])c1	8	6	3	54*	19
C/C(=C\c1ccc2c(c1)OCO2)C1Nc2cccc3cccc(c23)N1	nt	8	-10	37*	29
N#C/C(=C\c1ccc([N+](=O)[O-])o1)c1nc2ccccc2[nH]1	5	2	-2	-2	14
Cc1cccc(Nc2nnc(SCC(=O)c3ccc(O)cc3O)s2)c1	0	6	-2	17	-1
CCn1cc(C(=O)NCCCN2CCC(C)CC2)c(=O)c2cc(S(=O)(=O)N(C)C3CCCCC3)ccc21	-3	2	5	38*	19
